In PubChem BioAssay (EPA / NIEHS) one finds outcome and AC50 data, which are given here for 32 compounds.

By AC50 is commonly meant the midpoint of the concentration-response curve, whichever way the signal moves.

Inconclusive results are not listed. Activity calls are given as the source filed them. Rule for the calls: active = hit-call score of the fitted dose curve at least 0.9, where 1 is the maximum; inconclusive = response in the unintended direction; inactive = score below 0.9.

In assay [1] the target is Estrogen receptor (Homo sapiens) (UniProt P03372). Briefly: OT_ER_ERaERa_1440: Odyssey Thera (OT) 24-hour HEK293T Protein-Complementation Assay for Estrogen Receptor-alpha/-alpha Homodimer (AID 2283349).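 Note: hits raise fluorescence above DMSO for agonists and antagonists alike.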 An outline of the steps: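 Protein-fragment complementation between two human ERα ligand-binding domains (aa 310-547) in stably transfected HEK293T cells was monitored after 24 h treatment, using fluorescence intensity relative to vehicle controls.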

Assay [2] shares this target. In words: OT_ER_ERaERa_0480: Odyssey Thera (OT) 8-hour HEK293T Protein-Complementation Assay for Estrogen Receptor-alpha/-alpha Homodimer (AID 2283351).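 Note: rise in fluorescence from reassembled reporter fragments on ERα LBD homodimer in nucleus or whole cell.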 An outline of the steps: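 Binding reporter in which dimerisation of ERα LBD (aa 310-547) fusions reconstitutes a fluorescent reporter in HEK293T cells. Compounds incubated 8 h; mean fluorescence intensity increase versus DMSO scored.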

Assay [3] concerns the target T1, Estrogen receptor (Homo sapiens) + Estrogen receptor beta (Homo sapiens) (UniProt P03372+Q92731). In words: OT_ER_ERaERb_0480: Odyssey Thera (OT) 8-hour HEK293T Protein-Complementation Assay for Estrogen Receptor-alpha/-beta Heterodimer (AID 2283352). An outline of the steps:
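Fluorescence increase from reconstituted reporter fragments, quantified by laser scanning cytometer, reflects ER-alpha/ER-beta heterodimer formation in human HEK293T cells. Exposure 8 h; positive-direction fitting against DMSO vehicle.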

The target of assay [4] is T1, Estrogen receptor (Homo sapiens) + Estrogen receptor beta (Homo sapiens). Briefly: OT_ER_ERaERb_1440: Odyssey Thera (OT) 24-hour HEK293T Protein-Complementation Assay for Estrogen Receptor-alpha/-beta Homodimer (AID 2283356).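 Note: heteromer of ER alpha and ER beta binding domains; hits raise reporter fluorescence and both agonists and antagonists give an increase.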 An outline of the steps: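 Fragment complementation between ER alpha (310-547) and ER beta (263-489) ligand-binding domains in HEK293T cells; signal read 24 h post-dosing by laser scanning cytometer. Gain of fluorescence relative to DMSO fitted.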

The target in assay [5] is Estrogen receptor beta (Homo sapiens) (UniProt Q92731). Briefly: OT_ER_ERbERb_0480: Odyssey Thera (OT) 8-hour HEK293T Protein-Complementation Assay for Estrogen Receptor-beta/-beta Homodimer (AID 2283357).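 Note: active means signal gain over DMSO baseline.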 The essentials:
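Cells (HEK293T, stable ER-beta LBD PCA pair) are treated 8 hours, fixed and Draq5-stained; signal is fluorescence intensity increase relative to vehicle, fitted in the gain direction.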

For assay [6], the target named is human Peroxisome Proliferator-activated Receptor alpha (PPARa), PPARA (gene 5465) (UniProt Q07869). Briefly: NVS_NR_hPPARa: NovaScreen (NVS) Nuclear Receptor Binding Assay for human Peroxisome Proliferator-activated Receptor alpha (PPARa) (AID 2283359).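 Note: activity means loss of TR-FRET signal versus DMSO baseline.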 An outline of the steps: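 Chemicals were first screened in duplicate at 25 uM, and active ones were retested across concentration series. Binding was monitored by TR-FRET one hour after dosing, with decreased signal against DMSO counted as activity.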

The target of assay [7] is Androgen Receptor/SRC-1 Co-activator, AR (gene 367) (UniProt P10275). Briefly: OT_AR_ARSRC1_0960: Odyssey Thera (OT) 16-hour HEK293T Protein-Complementation Assay for Androgen Receptor/SRC-1 Co-activator (AID 2283353).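 Note: actives raise the signal above DMSO so potency reflects increased AR and SRC-1 complex.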 The essentials:
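Interaction of AR with SRC-1 was followed by YFP fragment complementation in HEK293T cells after 16 h of dosing. Gain of nuclear-over-cytoplasmic 488 nm fluorescence against DMSO controls defined activity.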

Assay [8] addresses bovine Estrogen Receptor (ER), ESR1 (gene 407238) (UniProt P49884). In words: NVS_NR_bER: NovaScreen (NVS) Nuclear Receptor Binding Assay for bovine Estrogen Receptor (ER) (AID 2283345).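 Note: actives lower the bound radioligand count which means they displace the ER ligand.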 The essentials: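 Cell-free radioligand binding with receptor from bovine uterine membranes, read by scintillation counting 18 h after dosing. Loss of specific binding was scored against DMSO; primary screen at 25 uM in duplicate, actives then run as concentration series.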

In assay [9] the target is chimpanzee Androgen Receptor (AR), AR (gene 747460) (UniProt O97775). In words: NVS_NR_cAR: NovaScreen (NVS) Nuclear Receptor Binding Assay for chimpanzee Androgen Receptor (AR) (AID 2283346).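 Note: radioligand displacement from AR measured by scintillation counting in a cell-free assay; a loss of bound radioligand signal versus DMSO counts as binding.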 The essentials: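 Cell-free competition binding with insect-cell (Sf9/Sf21) extracted chimpanzee AR; scintillation signal from lysate at 72 h. Screened in duplicate at 25 uM, then concentration-response for actives; fitting relative to DMSO.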

Assay [10] has as its target Bile acid receptor (Homo sapiens) (UniProt Q96RI1). In words: NVS_NR_hFXR_Antagonist: NovaScreen (NVS) Nuclear Receptor Binding Assay for human Farnesoid X Receptor Antagonism (FXR) (AID 2283350). An outline of the steps: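 Cell-free TR-FRET ligand-binding read-out on human FXR (NR1H4) in antagonist mode, measured 1 h after dosing. Primary screen in duplicate at 25 uM, actives retested in concentration series; signal loss scored versus DMSO.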

Chain of bovine Estrogen Receptor (ER), ESR1 (gene 407238) (P49884 whole entry, looked up): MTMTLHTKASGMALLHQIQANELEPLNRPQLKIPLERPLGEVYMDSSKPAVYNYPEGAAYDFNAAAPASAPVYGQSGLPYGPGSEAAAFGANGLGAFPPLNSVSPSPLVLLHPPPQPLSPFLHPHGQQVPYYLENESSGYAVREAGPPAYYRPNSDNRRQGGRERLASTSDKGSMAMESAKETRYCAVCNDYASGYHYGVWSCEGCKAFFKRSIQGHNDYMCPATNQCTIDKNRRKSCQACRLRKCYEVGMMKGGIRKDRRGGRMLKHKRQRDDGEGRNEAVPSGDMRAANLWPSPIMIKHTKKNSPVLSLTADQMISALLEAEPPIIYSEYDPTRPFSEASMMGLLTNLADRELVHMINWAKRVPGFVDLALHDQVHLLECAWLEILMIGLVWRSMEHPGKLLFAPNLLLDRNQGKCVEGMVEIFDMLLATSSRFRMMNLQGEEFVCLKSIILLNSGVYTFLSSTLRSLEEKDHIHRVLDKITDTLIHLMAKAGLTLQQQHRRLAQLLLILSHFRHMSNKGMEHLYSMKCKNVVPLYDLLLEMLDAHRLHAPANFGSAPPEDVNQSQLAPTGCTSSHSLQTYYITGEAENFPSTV
Chain of Estrogen receptor beta (Homo sapiens) (Q92731 whole entry, looked up, the tested form may be a part): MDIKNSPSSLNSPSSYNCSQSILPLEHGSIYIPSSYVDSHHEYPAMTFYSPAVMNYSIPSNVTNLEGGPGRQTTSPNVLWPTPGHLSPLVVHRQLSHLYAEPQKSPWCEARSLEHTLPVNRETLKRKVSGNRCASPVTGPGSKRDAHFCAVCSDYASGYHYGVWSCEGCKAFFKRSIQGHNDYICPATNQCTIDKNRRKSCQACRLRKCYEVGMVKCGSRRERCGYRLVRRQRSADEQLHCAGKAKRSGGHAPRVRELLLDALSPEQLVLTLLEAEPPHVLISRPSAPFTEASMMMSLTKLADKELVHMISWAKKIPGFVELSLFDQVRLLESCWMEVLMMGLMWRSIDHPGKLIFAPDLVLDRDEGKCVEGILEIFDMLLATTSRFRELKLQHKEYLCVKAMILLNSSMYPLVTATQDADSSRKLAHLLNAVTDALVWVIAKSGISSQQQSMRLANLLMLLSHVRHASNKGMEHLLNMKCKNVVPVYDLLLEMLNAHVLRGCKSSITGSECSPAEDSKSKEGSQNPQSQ
Chain of chimpanzee Androgen Receptor (AR), AR (gene 747460) (O97775 whole entry, looked up): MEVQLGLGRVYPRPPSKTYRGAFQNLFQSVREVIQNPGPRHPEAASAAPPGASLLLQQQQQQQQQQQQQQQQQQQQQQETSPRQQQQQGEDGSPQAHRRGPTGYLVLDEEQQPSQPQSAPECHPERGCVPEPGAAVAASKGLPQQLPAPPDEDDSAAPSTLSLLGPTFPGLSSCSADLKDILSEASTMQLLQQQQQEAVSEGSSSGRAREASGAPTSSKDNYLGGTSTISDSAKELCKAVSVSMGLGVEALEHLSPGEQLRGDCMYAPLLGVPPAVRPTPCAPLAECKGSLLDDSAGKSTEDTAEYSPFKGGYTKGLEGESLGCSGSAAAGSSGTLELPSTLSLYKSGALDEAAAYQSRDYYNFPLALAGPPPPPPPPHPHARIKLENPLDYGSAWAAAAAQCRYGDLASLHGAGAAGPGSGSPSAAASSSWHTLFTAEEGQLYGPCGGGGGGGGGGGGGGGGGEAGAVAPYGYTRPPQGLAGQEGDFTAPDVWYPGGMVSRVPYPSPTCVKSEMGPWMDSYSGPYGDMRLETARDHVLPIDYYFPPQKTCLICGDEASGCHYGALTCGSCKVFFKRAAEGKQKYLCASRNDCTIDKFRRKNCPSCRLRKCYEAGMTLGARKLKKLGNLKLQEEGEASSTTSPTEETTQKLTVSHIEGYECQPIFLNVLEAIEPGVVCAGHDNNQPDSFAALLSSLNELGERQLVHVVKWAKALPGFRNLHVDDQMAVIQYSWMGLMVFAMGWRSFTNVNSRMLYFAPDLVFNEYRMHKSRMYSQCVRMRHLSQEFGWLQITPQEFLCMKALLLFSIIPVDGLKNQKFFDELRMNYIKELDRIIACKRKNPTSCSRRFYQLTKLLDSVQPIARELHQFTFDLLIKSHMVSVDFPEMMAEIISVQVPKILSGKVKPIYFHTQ
T1 sequence (P03372 whole entry, looked up, the tested form may be a part): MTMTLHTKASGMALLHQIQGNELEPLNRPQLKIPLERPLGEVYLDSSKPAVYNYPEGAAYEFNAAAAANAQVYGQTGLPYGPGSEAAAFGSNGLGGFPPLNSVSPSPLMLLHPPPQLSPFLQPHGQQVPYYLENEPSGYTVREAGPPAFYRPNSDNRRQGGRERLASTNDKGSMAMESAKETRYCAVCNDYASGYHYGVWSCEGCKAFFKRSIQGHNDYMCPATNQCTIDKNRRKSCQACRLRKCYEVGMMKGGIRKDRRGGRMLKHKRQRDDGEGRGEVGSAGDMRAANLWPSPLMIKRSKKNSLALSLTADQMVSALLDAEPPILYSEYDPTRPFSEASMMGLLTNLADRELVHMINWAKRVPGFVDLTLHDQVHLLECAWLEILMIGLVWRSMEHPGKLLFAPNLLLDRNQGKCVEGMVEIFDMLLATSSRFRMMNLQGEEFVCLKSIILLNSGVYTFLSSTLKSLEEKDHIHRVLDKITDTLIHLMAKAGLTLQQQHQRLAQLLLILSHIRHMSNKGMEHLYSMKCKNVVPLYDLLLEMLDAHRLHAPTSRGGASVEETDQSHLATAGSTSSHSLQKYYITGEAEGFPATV
T1 sequence (Q92731 whole entry, looked up, the tested form may be a part): as the sequence (Q92731 whole entry, looked up, the tested form may be a part) above
Chain of Estrogen receptor (Homo sapiens) (P03372 whole entry, looked up, the tested form may be a part): as the sequence (P03372 whole entry, looked up, the tested form may be a part) above
Chain of Androgen Receptor/SRC-1 Co-activator, AR (gene 367) (P10275 whole entry, looked up, the tested form may be a part): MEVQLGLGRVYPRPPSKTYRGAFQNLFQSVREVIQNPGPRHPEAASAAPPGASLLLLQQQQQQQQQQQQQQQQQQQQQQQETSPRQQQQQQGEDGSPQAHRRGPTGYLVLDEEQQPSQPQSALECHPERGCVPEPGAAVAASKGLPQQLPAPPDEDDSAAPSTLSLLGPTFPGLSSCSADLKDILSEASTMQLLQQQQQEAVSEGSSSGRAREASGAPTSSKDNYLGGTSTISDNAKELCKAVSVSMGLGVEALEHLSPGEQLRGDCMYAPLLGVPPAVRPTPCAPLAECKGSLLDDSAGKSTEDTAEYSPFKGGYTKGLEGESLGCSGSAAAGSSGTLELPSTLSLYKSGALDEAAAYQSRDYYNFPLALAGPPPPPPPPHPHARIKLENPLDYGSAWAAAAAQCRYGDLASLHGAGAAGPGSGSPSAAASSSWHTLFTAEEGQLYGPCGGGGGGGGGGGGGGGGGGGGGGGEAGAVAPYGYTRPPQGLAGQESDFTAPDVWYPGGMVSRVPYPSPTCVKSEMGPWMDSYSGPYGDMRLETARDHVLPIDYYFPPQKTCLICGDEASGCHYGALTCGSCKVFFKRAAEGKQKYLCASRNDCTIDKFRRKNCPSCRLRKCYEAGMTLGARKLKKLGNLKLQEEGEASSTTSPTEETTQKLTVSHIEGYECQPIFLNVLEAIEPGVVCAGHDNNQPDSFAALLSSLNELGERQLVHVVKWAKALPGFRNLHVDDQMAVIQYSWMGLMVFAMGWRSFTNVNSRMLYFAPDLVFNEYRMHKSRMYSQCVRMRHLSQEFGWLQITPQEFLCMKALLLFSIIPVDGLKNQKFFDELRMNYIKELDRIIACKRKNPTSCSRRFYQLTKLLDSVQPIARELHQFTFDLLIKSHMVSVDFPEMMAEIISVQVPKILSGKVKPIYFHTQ
Chain of human Peroxisome Proliferator-activated Receptor alpha (PPARa), PPARA (gene 5465) (Q07869 whole entry, looked up): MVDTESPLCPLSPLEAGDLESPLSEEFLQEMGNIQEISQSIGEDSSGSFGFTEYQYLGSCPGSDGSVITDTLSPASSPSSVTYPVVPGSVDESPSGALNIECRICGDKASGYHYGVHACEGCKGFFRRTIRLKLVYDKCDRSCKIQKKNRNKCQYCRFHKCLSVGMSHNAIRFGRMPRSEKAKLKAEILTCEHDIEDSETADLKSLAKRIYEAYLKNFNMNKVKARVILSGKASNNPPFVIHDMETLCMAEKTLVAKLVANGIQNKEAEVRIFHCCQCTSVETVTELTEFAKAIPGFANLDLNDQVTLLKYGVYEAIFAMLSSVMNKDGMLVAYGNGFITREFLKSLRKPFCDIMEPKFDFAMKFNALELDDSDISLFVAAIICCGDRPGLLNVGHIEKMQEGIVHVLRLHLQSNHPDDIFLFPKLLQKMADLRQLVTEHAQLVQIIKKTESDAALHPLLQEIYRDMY
Chain of Bile acid receptor (Homo sapiens) (Q96RI1 whole entry, looked up): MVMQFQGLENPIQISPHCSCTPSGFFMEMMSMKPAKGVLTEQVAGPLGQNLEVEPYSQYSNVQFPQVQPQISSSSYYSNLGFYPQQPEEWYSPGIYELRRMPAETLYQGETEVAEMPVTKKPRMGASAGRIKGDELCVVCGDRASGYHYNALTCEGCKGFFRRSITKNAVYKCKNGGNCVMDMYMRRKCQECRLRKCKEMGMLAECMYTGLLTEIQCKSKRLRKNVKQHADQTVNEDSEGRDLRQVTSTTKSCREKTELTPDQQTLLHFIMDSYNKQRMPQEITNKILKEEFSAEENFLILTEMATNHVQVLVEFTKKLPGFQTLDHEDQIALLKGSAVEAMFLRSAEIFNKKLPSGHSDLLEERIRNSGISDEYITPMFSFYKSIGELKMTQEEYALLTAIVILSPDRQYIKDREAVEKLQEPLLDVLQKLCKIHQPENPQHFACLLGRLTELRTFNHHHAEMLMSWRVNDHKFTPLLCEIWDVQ

On to `O=C(CBr)OCc1ccccc1`, for which the compound was classed as inactive in assay [1], in assay [2], in assay [3], in assay [4], in assay [5] and in assay [6].

For `CCCCC(CC)COC(=O)c1c(Br)c(Br)c(Br)c(Br)c1C(=O)OCC(CC)CCCC` (configuration not stated), the result in assay [1], in assay [2], in assay [3], in [4] and in [5] was inactive.

On to `CCOP(=S)(OCC)SCSCC`, for which the outcome in assay [1], in assay [2], in [3], in [4], in assay [5] and in assay [6] was inactive.

As for `CN(C)C(=O)Cl`, the call in assay [1] and in assay [6] was inactive.

In the case of `FC(F)(F)c1ccc(Cl)cc1`, the compound was called inactive in assay [2], in assay [4] and in assay [5].

As for `c1cc2c3c(cccc3c1)CC2`, the compound was called inactive in assay [1], in [2], in assay [3], in assay [7], in [4] and in assay [5].

Take `CC(C)(C)N(NC(=O)c1ccc(Cl)cc1)C(=O)c1ccccc1`: the outcome in assay [1], in assay [7], in [4] and in [5] was inactive.

Turning to `O=C(O)C1C(C(=O)O)C2(Cl)C(Cl)=C(Cl)C1(Cl)C2(Cl)Cl` (configuration not stated), the compound was classed as inactive in assay [1], in [2], in assay [3], in [4] and in assay [5].

In the case of `CC(Cl)(Cl)C(=O)O`, the compound was classed as inactive in assay [8], in assay [1], in [2], in [3], in [4] and in [5].

In the case of `COCCOCCO`, the outcome in [1], in [2], in assay [3] and in assay [5] was inactive.

For the compound `O=c1ssc(Cl)c1Cl`, the compound was called inactive in assay [1], in assay [2] and in assay [5].

As for `Cc1cccc(N)c1`, the compound was called inactive in assay [1] and in [2].

Consider `CCCCN(CC)C(=O)SCCC`, for which the outcome in assay [1], in assay [2], in assay [3], in assay [7], in [4] and in assay [5] was inactive.

Consider `O=S1(=O)OCC2C(CO1)C1(Cl)C(Cl)=C(Cl)C2(Cl)C1(Cl)Cl` (configuration not stated), for which the compound was classed as inactive in [9], in assay [1], in assay [2], in assay [3] and in assay [5]. In addition, the AC50 in assay [4] is 86.8 µM (active).

Regarding `c1nc[nH]n1`, the outcome in [8], in assay [1], in assay [2], in assay [3], in [4] and in assay [5] was inactive.

For the compound `c1ccc2c(c1)sc1ccccc12`, the result in assay [1] and in assay [2] was inactive.

For the compound `O=[N+]([O-])c1ccc(Cl)c(Cl)c1`, the call in assay [1] and in assay [2] was inactive.

For the compound `CCOC(=O)c1ccccc1N`, the result in [1], in assay [2], in [3], in assay [4] and in [5] was inactive.

As for `Cc1ccc(N)cc1N`, the compound was called inactive in assay [1], in [2], in [3], in assay [4] and in [5].

Consider `CC(Cc1ccc(OCC(=O)O)cc1)NCC(O)c1csc(C(F)(F)F)n1` (configuration not stated), for which the call in [1], in assay [2], in [4] and in [5] was inactive.

Consider `[N-]=[N+]=[N-]`, for which the compound was called inactive in assay [1], in assay [2] and in [7].

As to `O=NN1CCCC1`, the compound was called inactive in assay [9], in assay [2], in assay [3], in assay [4] and in assay [5]. Also, the AC50 in [1] is 12.1 µM (active).

`CCOC(=O)c1ccccc1C(=O)OCC`: the result in assay [1] was inactive.

On to `O=C(O)CF`, for which the outcome in assay [9], in assay [1], in [2], in assay [3], in assay [4] and in [5] was inactive.

On to `O=[N+]([O-])c1ccccc1`, for which the result in assay [8], in [1], in [2], in [3], in assay [4] and in assay [5] was inactive.

Regarding `Cc1ccc(O)cc1C`, the call in assay [1], in assay [2], in assay [3], in [4] and in [5] was inactive.

On to `COC(N)=O`, for which the result in [1], in [2], in assay [3], in [4] and in assay [5] was inactive.

In the case of `CCOS(=O)(=O)OCC`, the compound was classed as inactive in assay [1], in assay [2], in assay [3] and in [4].

Regarding `ClC(Cl)c1ccccc1`, the call in [1] and in assay [2] was inactive.

For the compound `CCN(CC)c1ccccc1`, the outcome in assay [1], in [2], in assay [3], in assay [7], in [4] and in [5] was inactive.

With `CCOc1ccc(C(C)(C)COCc2cccc(Oc3ccccc3)c2)cc1`, the compound was called inactive in assay [1], in assay [3], in assay [4] and in assay [5].

With `CCCCc1ccccc1`, the compound was called inactive in [1], in assay [10], in assay [2], in assay [3], in [4] and in assay [5].
